According to PubChem BioAssay (EPA / NIEHS):
Values joined by “and” are separate entries in the source; they are usually repeats but may differ in a detail not shown here. Equal entries are not always repeated. The source holds several records for some structures; these can differ, active in one and inactive in another. Active and inactive are the calls of the source. The calls were made as follows: active = hit-call score of the fitted dose curve at least 0.9, where 1 is the maximum; inactive = score below 0.9.

What was measured:
[1] = read-out: Interleukin-8 (IL8), CXCL8 (gene 3576); experiment: BSK_BE3C_IL8: BioMAP Diversity Plus: BE3C Assay for Interleukin-8 (IL8) Biomarker Activity (AID 2284280); conditions: primary human bronchial epithelial cells
Procedure, shortened: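 Measured at 24 h after treatment, IL-8 from human primary bronchial epithelial cells is determined by ELISA, and the response is modelled as increasing relative to DMSO negative control.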

[2] = read-out: Epidermal growth factor receptor (EGFR), EGFR (gene 1956); experiment: BSK_BE3C_EGFR: BioMAP Diversity Plus: BE3C Assay for Epidermal growth factor receptor (EGFR) Biomarker Activity (AID 2284281); conditions: primary human bronchial epithelial cells
Procedure, shortened: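 Measured 24 h after dosing in primary human bronchial epithelial cultures, EGFR was read by ELISA; gain of signal over DMSO control defined activity.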

[3] = read-out: KRT18 (gene 3875); experiment: BSK_BE3C_Keratin818: BioMAP Diversity Plus: BE3C Assay for Keratin 818 Biomarker Activity (AID 2284282); conditions: primary human bronchial epithelial cells
Procedure, shortened: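 Keratin 8/18 levels, detected by ELISA, served as the endpoint after 24 h chemical exposure of primary human bronchial epithelial cells. Gain of signal relative to DMSO negative control defined activity.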

[4] = read-out: Matrix Metallopeptidase 9 (MMP9), MMP9 (gene 4318); experiment: BSK_BE3C_MMP9: BioMAP Diversity Plus: BE3C Assay for Matrix Metallopeptidase 9 (MMP9) Biomarker Activity (AID 2284283); conditions: primary human bronchial epithelial cells
Procedure, shortened: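 Endpoint is the ELISA MMP-9 signal in human primary bronchial epithelial cultures taken 24 h after chemical dosing. DMSO serves as negative control and baseline, with gain-of-signal fitting.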

[5] = read-out: Plasminogen activator inhibitor-1 (PAI1), SERPINE1 (gene 5054); experiment: BSK_CASM3C_PAI1: BioMAP Diversity Plus: CASM3C Assay for Plasminogen activator inhibitor-1 (PAI1) Biomarker Activity (AID 2284284); conditions: primary human coronary artery smooth muscle cells;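 also: PAI-1 protein level measured by ELISA 24 h after dosing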
[6] = read-out: Monocyte Chemoattractant Protein-1 (MCP1), CCL2 (gene 6347); experiment: BSK_hDFCGF_MCP1: BioMAP Diversity Plus: hDFCGF Assay for Monocyte Chemoattractant Protein-1 (MCP1) Biomarker Activity (AID 2284285); conditions: primary human foreskin fibroblasts
Protocol: (§1) BSK_hDFCGF is a cell-based, multiplexed-readout assay that uses foreskin fibroblast, a human skin primary cell, with measurements taken at 24 hours after chemical dosing in a 96-well plate.BSK_hDFCGF_MCP1 is an assay component measured in the BSK_hDFCGF assay. It measures MCP-1 antibody related to regulation of gene expression using ELISA technology.Data from the assay component BSK_hDFCGF_MCP1 was analyzed at the endpoint, BSK_hDFCGF_MCP1, in the positive analysis fitting direction relative to DMSO as the negative control and baseline of activity. Using a type of binding reporter, gain or loss-of-signal activity can be used to understand protein changes. To generalize the intended target to other relatable targets, this assay endpoint is annotated to the 'cytokine' intended target family, where the subfamily is 'chemotactic factor'.
(§2) The levels of cell surface (or secreted, indicated by the prefix "s") biomarker endpoints were measured by ELISA. Overt cytotoxicity to cells in confluent adherent cultures (all systems other than the BT system) was assessed by measuring total protein levels using sulforhodamine B (SRB) staining in parallel cultures at the time of biomarker measurements, indicated as SRB endpoints. For proliferation assays for adherent cell types, individual cell types are cultured at sub-confluence and relative cell numbers quantified by SRB staining at time points optimized for each system (48 h: 3C and CASM3C systems; 72 h: BT and HDF3CGF systems; 96 h: SAg system). SRB was performed by staining cells with 0.1% SRB after fixation with 10% TCA and reading wells at 560 nm.Viability and proliferation of PBMC (T cells) was quantified by Alamar Blue reduction for the SAg and BT systems. For PBMC viability (referred to as PBMC Cytotoxicity within the assay endpoint names), cells were plated (75,000/well in a 96-well plate) and then chemical samples added for 1 h before addition of activators, SEB and TSST-1 (20 ng/mL final concentration each). Cells were incubated for 90 h. Then, Alamar Blue (20 uL/well) (Invitrogen, Cat DAL1100) was added for 6 h, and the plates were read with a fluorescence microplate reader at 546/580 nm (excitation/emission). For PBMC proliferation, cells were plated and activated as above but incubated for only 16 h prior to addition of Alamar Blue. Plates were read after 6 h.

[7] = read-out: Vascular cell adhesion molecule 1 (VCAM1), VCAM1 (gene 7412); experiment: BSK_IMphg_VCAM1: BioMAP Diversity Plus: IMphg Assay for Vascular cell adhesion molecule 1 (VCAM1) Biomarker Activity (AID 2284286); conditions: primary human endothelial cells with macrophages
Procedure, shortened: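 ELISA read-out of VCAM-1 on venular endothelial cell/macrophage co-cultures at 24 h post-treatment, with DMSO as baseline and positive-direction fitting. Parallel sulforhodamine B total-protein staining (560 nm) served as the overt cytotoxicity measure.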

[8] = read-out: Intercellular Adhesion Molecule 1 (ICAM1), ICAM1 (gene 3383); experiment: BSK_hDFCGF_ICAM1: BioMAP Diversity Plus: hDFCGF Assay for Intercellular Adhesion Molecule 1 (ICAM1) Biomarker Activity (AID 2284287); conditions: primary human foreskin fibroblasts
Protocol: as §1, with “plate.BSK_hDFCGF_ICAM1” for “plate.BSK_hDFCGF_MCP1”, “ICAM-1” for “MCP-1”, “BSK_hDFCGF_ICAM1” for “BSK_hDFCGF_MCP1”, “BSK_hDFCGF_ICAM1,” for “BSK_hDFCGF_MCP1,”, “'cell adhesion molecules'” for “'cytokine'”, “'Immunoglobulin CAM'.” for “'chemotactic factor'.”
as §2

[9] = read-out: CD40, CD40 (gene 958); experiment: BSK_IMphg_CD40: BioMAP Diversity Plus: IMphg Assay for CD40 Biomarker Activity (AID 2284288); conditions: primary human endothelial cells with macrophages
Protocol: BSK_IMphg is a cell-based, multiplexed-readout assay that uses venular endothelial cells and macrophages, a human vascular primary cell, with measurements taken at 24 hours after chemical dosing in a microplate: 96-well plate.BSK_IMphg_CD40 is an assay component measured in the BSK_IMphg assay. It measures CD40 antibody related to regulation of gene expression using ELISA technology.Data from the assay component BSK_IMphg_CD40 was analyzed at the endpoint, BSK_IMphg_CD40, in the positive analysis fitting direction relative to DMSO as the negative control and baseline of activity. Using a type of binding reporter, gain or loss-of-signal activity can be used to understand protein changes. To generalize the intended target to other relatable targets, this assay endpoint is annotated to the 'cytokine' intended target family, where the subfamily is 'inflammatory factor'.
as §2

[10] = read-out: TIMP metallopeptidase inhibitor 2 (TIMP2), TIMP2 (gene 7077); experiment: BSK_hDFCGF_TIMP2: BioMAP Diversity Plus: hDFCGF Assay for TIMP metallopeptidase inhibitor 2 (TIMP2) Biomarker Activity (AID 2284289); conditions: primary human foreskin fibroblasts
Protocol: as §1, with “plate.BSK_hDFCGF_TIMP2” for “plate.BSK_hDFCGF_MCP1”, “TIMP-2” for “MCP-1”, “BSK_hDFCGF_TIMP2” for “BSK_hDFCGF_MCP1”, “BSK_hDFCGF_TIMP2,” for “BSK_hDFCGF_MCP1,”, “'protease'” for “'cytokine'”, “'matrix metalloproteinase'.” for “'chemotactic factor'.”
as §2

In the case of NCC(F)(F)C(F)(F)C(F)(F)C(F)(F)C(F)(F)C(F)(F)C(F)(F)F, the outcome [1] is reported as “inactive”, the outcome [2] is reported as “inactive” and the outcome [3] is reported as “inactive”. The outcome [4] was “inactive”, the outcome [5] was “inactive” and the outcome [6] was “inactive”. The outcome [7] was “inactive”, the outcome [8] was “inactive” and the AC50 [9] was 24 µM (active). The outcome [9] was “inactive” and the outcome [10] was “inactive”.
With C[C@@H]1C[C@H]2[C@@H]3CCC4=CC(=O)C=C[C@]4(C)[C@@]3(F)[C@@H](O)C[C@]2(C)[C@@]1(O)C(=O)COP(=O)(O)O the AC50 [1] was 1.6 µM (active) and 182 nM (active), the outcome [2] was “inactive” and the outcome [3] was “inactive”. The outcome [4] was “inactive”, the outcome [5] was “inactive” and the outcome [6] was “inactive”. For the same molecule, the AC50 [7] was 3.41 µM (active), the outcome [7] was “inactive” and the outcome [8] was “inactive”. The AC50 [9] was 13.3 µM (active), the outcome [9] was “inactive” and the AC50 [10] was 966 nM (active). For the same molecule, the outcome [10] was “inactive”.
OCCC(F)(F)C(F)(F)C(F)(F)C(F)(F)C(F)(F)C(F)(F)F was tested, and the outcome [1] was “inactive”, the outcome [2] was “inactive” and the outcome [3] was “inactive”. For the same molecule, the outcome [4] was “inactive”, the outcome [5] was “inactive” and the AC50 [6] was 49.6 µM (active) and 54.3 µM (active). The outcome [7] was “inactive”, the AC50 [8] was 44 µM (active) and 54 µM (active) and the outcome [9] was “inactive”. The AC50 [10] was 52.5 µM (active) and 47 µM (active).
In the case of OCCC(F)(F)C(F)(F)C(F)(F)C(F)(F)C(F)(F)C(F)(F)C(F)(F)C(F)(F)F, the AC50 [1] is reported as 12.3 µM (active) and 13.3 µM (active), the AC50 [2] is reported as 21.8 µM (active) and the outcome [2] is reported as “inactive”. The AC50 [3] was 24.7 µM (active) and 16.8 µM (active), the AC50 [4] was 14.2 µM (active) and 30 µM (active) and the AC50 [5] was 44.5 µM (active) and 41 µM (active). The AC50 [6] was 17.1 µM (active) and 11.3 µM (active), the AC50 [7] was 45.5 µM (active) and 44.5 µM (active) and the AC50 [8] was 18.1 µM (active) and 18.3 µM (active). For the same molecule, the AC50 [9] was 46.1 µM (active) and 45.6 µM (active) and the AC50 [10] was 5.95 µM (active) and 16.2 µM (active).
For FC(F)(I)C(F)(F)C(F)(F)C(F)(F)C(F)(F)C(F)(F)I, the AC50 [1] was 19.6 µM (active) [middle of 5 runs], the AC50 [6] was 5.13 µM (active) [middle of 5 runs] and the AC50 [7] was 43.1 µM (active) [middle of 5 runs]. The AC50 [8] was 5.98 µM (active) [middle of 5 runs], the outcome [9] was “inactive” and the AC50 [10] was 5.93 µM (active) and 5.41 µM (active) and 5.49 µM (active). The outcome [10] was “inactive”.
With C=C(C)C(=O)OCCC(F)(F)C(F)(F)C(F)(F)C(F)(F)C(F)(F)C(F)(F)F the outcome [1] was “inactive”, the outcome [2] was “inactive” and the AC50 [3] was 2.19 µM (active). For the same molecule, the outcome [3] was “inactive”, the outcome [4] was “inactive” and the outcome [5] was “inactive”. For the same molecule, the outcome [6] was “inactive”, the outcome [7] was “inactive” and the outcome [8] was “inactive”. For the same molecule, the outcome [9] was “inactive” and the outcome [10] was “inactive”.
